Source: PubChem BioAssay (National Center for Advancing Translational Sciences (NCATS))
USP2a block – qHTS Assay for Inhibitors of Ubiquitin-specific Protease USP2a Using CHOP2 as the Reporter; Ubiquitin carboxyl-terminal hydrolase 2 (Homo sapiens), O75604; USP2 core, Ub-CHOP2 coupled fluorogenic reporter, 485/531; Potency, µM (doses to about 38.3 µM), hits mostly inhibitors; 330,000 tested, 0.01% active
Target sequence (O75604 whole entry, looked up): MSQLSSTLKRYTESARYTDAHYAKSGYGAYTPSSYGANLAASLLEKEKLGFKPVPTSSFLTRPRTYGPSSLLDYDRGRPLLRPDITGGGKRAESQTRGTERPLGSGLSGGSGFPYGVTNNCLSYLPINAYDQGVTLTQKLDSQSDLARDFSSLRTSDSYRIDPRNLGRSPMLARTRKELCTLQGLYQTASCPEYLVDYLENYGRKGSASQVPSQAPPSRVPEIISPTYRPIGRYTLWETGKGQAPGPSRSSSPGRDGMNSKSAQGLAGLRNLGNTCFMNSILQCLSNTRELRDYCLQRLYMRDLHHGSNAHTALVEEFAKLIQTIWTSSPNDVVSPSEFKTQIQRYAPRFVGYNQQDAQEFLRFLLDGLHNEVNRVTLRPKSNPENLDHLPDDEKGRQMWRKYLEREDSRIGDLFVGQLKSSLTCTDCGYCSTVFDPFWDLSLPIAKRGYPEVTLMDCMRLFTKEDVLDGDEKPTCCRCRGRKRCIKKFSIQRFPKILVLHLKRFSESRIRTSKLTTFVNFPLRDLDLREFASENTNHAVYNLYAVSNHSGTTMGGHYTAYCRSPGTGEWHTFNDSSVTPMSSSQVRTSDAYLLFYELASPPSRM
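Cell-free coupled assay: 10nM USP2 core preincubated 30min RT with compound in Tris-HCl pH 8.0/CaCl2/CHAPS buffer, then 25nM Ub-CHOP2 and 25nM reporter substrate; fluorescence (Ex 485/Em 531) read after 60min RT, normalized to NEM inhibition, concentration-response curves fitted.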
12-LOX inh – Primary qHTS assay for inhibitors of human arachidonate 12S-lipoxygenase (ALOX12): Round 2; purified 12hLO, xylenol orange hydroperoxide absorbance; Polyunsaturated fatty acid lipoxygenase ALOX12 (Homo sapiens), P18054; Potency, µM (top dose mostly 108 µM), hits mostly inhibitors; AID 1671190, 2021; 580,000 tested, 1.1% active
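Purified human 12hLO at 150 nM in 25 mM Hepes, 0.01% Triton X-100, pH 7.0, preincubated 15 min at room temperature with compound. Reaction started with 40 uM arachidonic acid, 30 min at room temperature. Hydroperoxide measured by Fe-xylenol orange, 573/405 nm absorbance ratio.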
Eya2 inh – qHTS Assay for Inhibitors of the Phosphatase Activity of Eya2; Protein phosphatase EYA2 (Homo sapiens), O00167; recombinant Eya2, OMFP fluorescence dephosphorylation (OMFP is methylfluorescein phosphate); Potency, µM (doses to about 76.9 µM), most hits filed as inhibitors; 330,000 tested, 0.006% active
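Eya2 (0.2 uM) preincubated 10 min at ambient with compound, then OMFP substrate added at 50 uM; 10 min reaction in 50 mM HEPES pH 7.5, 50 mM NaCl, 5 uM MgCl2, 0.05% BSA, 1 mM DTT. Fluorescence read at Ex 485/Em 525 nm.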
PTAP TSG101 blk – qHTS Assay for Iinhibitors of HIV-1 Budding by Blocking the Interaction of PTAP/TSG101. Fluorescence polarization, FITC-PTAP peptide / Tsg101 binding. Potency, µM (doses to about 115 µM), hits mostly inhibitors. 340,000 tested, under 10 active. AID 493005, 2010; active = well fitted inhibition curve with a large enough effect in the main read-out, with a control signal flat, not every such curve was filed as active; inconclusive = small, poorly fitted or top-dose-only effect, or effect the other way, or a change in a side signal; inactive = no such curve, though single readings can be large or run the other way
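FP read-out: FITC-PTAP peptide, 50 nM final, binding Tsg101 binding domain, 10 uM final; 20 min, r.t.; 10 mM HEPES pH 7.5, 0.15 M NaCl, 0.01% Tween 20, 3 mM EDTA, 0.1 mM TCEP.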
Of the large screens only hits and unclear results are named; the others gave an inactive call; ! = not confirmed by another sample. An excerpt weighted towards active compounds, which were near 1.1% of everything screened. Unless noted, calls come from the whole dose curve; as a rule, active = well fitted curve in the direction sought with a large enough effect; inconclusive = small, poorly fitted or top-dose-only effect, or another doubt; inactive = no such curve, though single readings can be large; an effect the other way counts as inactive or inconclusive.

COc1ccc(CN2CCCC(C(=O)N3CCc4ccccc4C3)C2)cc1OC (stereo unspecified)	12-LOX inh 0.71µM!
COc1ccc(C(=O)NC(=S)Nc2ccc(Cl)c(C(=O)O)c2)cc1	12-LOX inh 7.08µM
CN(C)c1ccc(/C=C2/C[N+](C)(C)C/C(=C/c3ccc(N(C)C)cc3)C2=O)cc1	12-LOX inh 50.1µM (no result: USP2a block, Eya2 inh)
CN1CCN(c2ncncc2-c2ccccc2Cl)CC1	12-LOX inh 40µM (no result: USP2a block, Eya2 inh, PTAP TSG101 blk)
COc1ccc2nc(S(=O)Cc3ncc(C)c(OC)c3C)[nH]c2c1 (stereo unspecified)	12-LOX inh 22µM!
Cc1cccc(OCC(=O)NC(=S)NNC(=O)c2ccncc2)c1	12-LOX inh 5.01µM
COC(=O)N/N=C/c1cn(Cc2ccc(F)cc2)c2ccccc12	none
CCN1C=C(Cc2ccc(OC)cc2)C2=C(C1)C(c1ccc(OC)cc1)C(C#N)=C(N)O2 (stereo unspecified)	12-LOX inh 17.8µM
Cc1ccc(C)c(NC(=S)NNC(=O)c2csc3c2CCCC3)c1	12-LOX inh inconclusive
CCC(C)NC(=O)C1=Cc2sc3c(c2CS1)CCCC3 (stereo unspecified)	12-LOX inh 14.1µM (no result: USP2a block, Eya2 inh, PTAP TSG101 blk)
COc1ccccc1-n1cnnc1SCC(=O)NC(C)c1ccc(-c2ccccc2)cc1 (stereo unspecified)	12-LOX inh 1.58µM (no result: USP2a block, Eya2 inh, PTAP TSG101 blk)
Cc1cc(O)cc(C)c1Cl	none (no result: USP2a block, Eya2 inh)
O=C(CCc1cn(Cc2ccc(F)cc2)c2ccccc12)NCCc1cccs1	none (no result: USP2a block, Eya2 inh, PTAP TSG101 blk)
Cc1nnc(SCC(=O)Nc2sc3c(c2C#N)CCC(C)C3)n1Cc1ccccc1 (stereo unspecified)	12-LOX inh 20µM (no result: USP2a block, Eya2 inh, PTAP TSG101 blk)
CC(=O)NC1C(=O)N(CCN2CCOCC2)c2ccc(F)cc21 (stereo unspecified)	12-LOX inh 40µM
CNC(=S)N/N=C/c1cn(Cc2ccc(F)cc2)c2ccccc12	12-LOX inh 28µM
CC(C)CCN1CC(Oc2cccc(C(=O)N3CCOCC3)c2)C1	none (no result: USP2a block, Eya2 inh, PTAP TSG101 blk)
COc1ccc(C(=O)NC(=S)NNC(=O)c2ccc(NC(=O)C(C)C)cc2)cc1	12-LOX inh 44.7µM
Clc1ccc(SCCOCCN2CCCCCC2)cc1	12-LOX inh 0.56µM
FC(F)(F)c1ccc(Cl)c(N/N=C/c2ccc(OCc3ccccc3)cc2)c1	12-LOX inh 2.51µM (no result: USP2a block, Eya2 inh, PTAP TSG101 blk)
CC1(C)CC(=O)C2=C(C1)NC(Nc1nc3ccccc3o1)=NC2c1cccc(Cl)c1 (stereo unspecified)	none (no result: USP2a block, Eya2 inh, PTAP TSG101 blk)
O=C1CCCCCCCCCCCCCCO1	none (no result: USP2a block, Eya2 inh, PTAP TSG101 blk)
CC1CCN(S(=O)(=O)c2ccc3nc(N4CCN(c5ccccc5)CC4)ccc3c2)CC1	none
CCCNC(=O)c1ccc2nc(-c3ccc(C)cc3)cc(OC)c2c1	none (no result: USP2a block, Eya2 inh, PTAP TSG101 blk)
COc1cccc(Nc2sc(C(=O)c3ccc(F)cc3)c(N)c2C(=O)NCc2ccc(Cl)cc2)c1	none (no result: USP2a block, Eya2 inh, PTAP TSG101 blk)
c1csc(CNCc2ccncc2)c1	12-LOX inh inconclusive
CC(=O)NC1C(=O)N(CCN2CCOCC2)c2ccc(Cl)cc21 (stereo unspecified)	12-LOX inh 40µM
COc1ccc(-c2nc3ccccc3c(=O)n2CCOc2ccccc2OC)cc1	none (no result: USP2a block, Eya2 inh, PTAP TSG101 blk)
c1cncc(-c2nccc(NCc3cccs3)n2)c1	12-LOX inh 20µM (no result: USP2a block, Eya2 inh, PTAP TSG101 blk)
Cc1ccc(N/N=C/c2cccc(C(F)(F)F)c2)cc1Cl	12-LOX inh 3.5µM (no result: USP2a block, Eya2 inh, PTAP TSG101 blk)
COc1cc2sc3cc(NCCCN4CCOCC4)ccc3c(=O)c2cc1OC	none (no result: PTAP TSG101 blk)
CNC(=S)N/N=C/c1c(C)c(C(=O)c2ccc(F)cc2)n2ccccc12	12-LOX inh 35µM
Cc1c(P(=O)(c2ccccc2)c2ccccc2)c2ccccc2n1C	12-LOX inh 20µM (no result: USP2a block, Eya2 inh, PTAP TSG101 blk)
CCOc1ccc(-c2noc(-c3nnn(-c4ccccc4OCC)c3N)n2)cc1	none (no result: USP2a block, Eya2 inh, PTAP TSG101 blk)
CCC/C=C/c1ccc(CN2C(C(C)C)C(=O)N(Cc3cn(CCC4OCCCO4)nn3)CCS2(=O)=O)cc1 (stereo unspecified)	none (no result: USP2a block, Eya2 inh, PTAP TSG101 blk)
CC(=O)C1=C(C)N(CC(C)C)C(=S)NC1c1ccc(Br)cc1 (stereo unspecified)	12-LOX inh 40µM (no result: USP2a block, Eya2 inh, PTAP TSG101 blk)
c1cncc(-c2[nH]ncc2CNCc2cccs2)c1	12-LOX inh 7.08µM (no result: USP2a block, Eya2 inh, PTAP TSG101 blk)
Cc1ccc(Nc2c(-c3ccc(C)o3)nc3cccc(C)n23)cc1	12-LOX inh 44.7µM (no result: USP2a block, Eya2 inh, PTAP TSG101 blk)
CC1=C(C)CS(=O)N(S(=O)(=O)c2ccc(Cl)cc2)C1 (stereo unspecified)	12-LOX inh 40µM
CC(C)Cc1nnc(NC(=O)c2ccc3ccn(C)c3c2)s1	none (no result: USP2a block, Eya2 inh, PTAP TSG101 blk)
